# Bioassay records (PubChem BioAssay)
# APP transl inh: APP translation inhibition. SH-SY5Y APP 5'UTR-luciferase reporter, luminescence. inhibition, % at 2 µM. hit rate 0.82% among 190,000. AID 1285;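 active means inhibition above a set limit, derived from the sample mean plus 3 SD, cut at about 45% in these data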
# Ba/F3 V617F tox: lowers viability of Ba/F3 cells expressing EpoR and JAK2V617F; inhibition, % at 5.6 µM; ATP luminescence; hit rate 1.1% among 220,000; AID 1446;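 active means inhibition above the campaign mean plus 3 SD over all tested compounds, cut at about 24% in these data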;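 further: cytokine-independent growth of Ba/F3 cells driven by EpoR plus mutant JAK2; 0% = DMSO-treated cells and 100% = JAK inhibitor I control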
# KLF5 inh: suppresses KLF5 promoter-driven expression | inhibition, % at 5 µM | DLD-1 KLF5 promoter-luciferase reporter, luminescence | hit rate 0.23% among 290,000;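 active means inhibition above a per-plate limit of that plate's mean compound inhibition plus 3 SD, cut at about 60% in these data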;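 further: 0% = DMSO wells and 100% = LY294002 at 200 µM; higher means less KLF5 promoter-driven luciferase light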
# IEC-6 cytotox: counter-screen for KLF5 inhibitors: cytotoxicity in IEC-6 cells; IEC-6 cytotoxicity, luminescence viability; inhibition, % at 5 µM; hit rate 0.78% among 290,000; AID 1825; in the data active means inhibition above about 22%;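 further: 0% = plate median of test compound wells and 100% = cytotoxic reference compound wells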
# aSyn 5UTR inh: 5' untranslated region of α-synuclein, MLPCN primary screen; alpha-synuclein 5'UTR reporter, inhibitor activity; inhibition, % (tested at 7.5 µM); hit rate 0.82% among 300,000; in the data active means inhibition above about 60%;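 further: H4 neuroglioblastoma cells stably carrying SNCA 5'UTR luciferase fusion; 0% = DMSO wells and 100% = positive control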
# BaF3 parental: reduces parental Ba/F3 cell viability, JAK2V617F counter-screen | CellTiter-Glo ATP luminescence | inhibition, % at 5.6 µM | hit rate 1.1% among 220,000;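 active means inhibition above a per-campaign cutoff, the mean inhibition of all tested compounds plus 3 SD, cut at about 27% in these data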;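 further: 0% = DMSO wells and 100% = JAK Inhibitor I control wells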
# The depositor's hits bear a star; . = no result shown. An excerpt weighted towards active compounds, which were near 2.2% of everything screened.
SMILES,APP transl inh,Ba/F3 V617F tox,KLF5 inh,IEC-6 cytotox,aSyn 5UTR inh,BaF3 parental
COc1ccc(N=CC2=C(O)c3ccccc3C2=O)c(OC)c1,-176.5,1.7,-41.1,12.6,62.5*,1.9
Cc1ccc(NC(=O)CSc2nnc(Cc3ccccc3)o2)c(C)c1,-20.2,2.7,-17.7,-0.7,-9.9,5.5
Cc1ccc(SCC(=O)c2ccc[nH]2)cc1,-48.6,-1.7,-51.2,-1.0,-126.5,0.9
Cc1ccc(C)c(Cn2nnc(C(=O)Nc3ccc4c(c3)OCCO4)c2N)c1,.,.,.,.,-106.5,.
Cc1nc2ncccn2c1-c1csc(Nc2ccc(N(C)C)cc2)n1,93.8*,79.1*,33.4,22.2*,70.2*,81.0*
COc1ccc(C(=O)N2CCCC(c3nc(-c4ccc(C)o4)no3)C2)cc1OC (configuration not stated),.,.,-1.1,8.4,8.3,.
CCC1C/C(=C\c2cccnc2)C(=O)/C(=C/c2cccnc2)C1 (configuration not stated),94.8*,5.9,-12.0,30.2*,.,4.5
O=C(Nc1ccc2c(c1)OCO2)Nc1ccc2c(c1)OCO2,-135.6,1.0,-81.3,-3.4,-129.3,4.8
CC(C)(C)Nc1nc(C(N)=O)nc(N2CCOCC2)n1,60.0*,-1.4,-48.3,8.6,10.2,1.4
CCOc1ccc(/C=N/NC(=O)c2[nH]c3ccc(C)cc3c2C)cc1,.,.,-9.8,5.8,5.1,.
Cc1ccc(S(=O)(=O)N2CCOCC2)cc1NC(=O)CSc1ccccn1,2.3,-2.3,-13.8,-6.3,-26.9,3.7
CC[n+]1c(/C=C2\C=C(C)CC(C)(C)C2)sc2ccccc21,11.2,56.2*,-35.8,-0.8,-47.3,60.1*
Cc1ccc(NC(=O)Nc2cc(C)on2)cc1,-66.8,-0.7,-66.8,1.2,-142.8,3.2
Nc1cc(Cl)ccc1N1CCCCCC1,-9.9,41.6*,-1.6,-2.0,4.4,56.3*
NC(=S)N=Nc1c(O)[nH]c2ccccc12,10.8,0.6,-39.5,-0.3,24.5,4.0
CCOc1ccccc1NC(=O)C1CCCN(S(=O)(=O)c2c(C)[nH]c(=O)[nH]c2=O)C1 (configuration not stated),45.4*,4.2,-0.8,0.8,-10.6,6.0
COc1ccc(N/N=C(/N=Nc2nc(C)cc(=O)[nH]2)c2ccccc2)cc1,-37.7,14.2,-71.0,2.2,85.1*,4.3
CC(=O)Nc1ccc(NC2=C(Cl)C(=O)c3ccccc3C2=O)cc1,89.0*,-2.6,11.5,2.7,-39.9,1.6
OCC1(CCCc2ccccc2)CCN(Cc2cnc(N3CCOCC3)s2)CC1,-8.0,-2.5,-22.9,-2.5,-56.8,63.8*
Cc1cc(OCC[N+]2(C)CCCCC2)nc2ccccc12,.,49.9*,-31.6,-8.7,-8.4,47.6*
Cc1ccc2nc(N(CCCN(C)C)C(=O)c3cc(-c4cccs4)nc4ccccc34)sc2c1,.,.,-15.7,6.7,67.1*,.
Cc1cc(C)n(-c2nc(Nc3ccccc3C(F)(F)F)nc(-n3nc(C)cc3C)n2)n1,41.6,-2.1,11.2,39.0*,61.9*,5.1
O=C(O)CCCn1cc(NC(=O)c2ccc(F)cc2)cn1,-6.0,-2.6,-8.6,-9.4,18.4,5.2
COc1cc(C(=O)Oc2ccccc2/C=N/NC(=O)c2ccc(C)c(Cl)c2)cc(OC)c1OC,50.4*,-1.3,-7.5,1.1,84.3*,3.1
CCOc1ccc(CC(=O)Nc2nccs2)cc1OCC,17.5,0.4,-1.3,6.8,9.6,8.3
SMILES,APP transl inh,Ba/F3 V617F tox,KLF5 inh,IEC-6 cytotox,aSyn 5UTR inh,BaF3 parental
Cc1ccc(C(=O)Nc2cccc(C(F)(F)F)c2)cc1NC(=O)c1cnnc2ccccc12,.,.,.,.,64.2*,.
OCCN=C1CCCc2c1[nH]c1ccc(Br)cc21,-3.4,-0.6,-0.9,-1.8,62.2*,2.4
Cc1cccc(NC(=O)c2ccc(S(=O)(=O)C(F)F)cc2)c1C,-22.6,5.7,-5.8,-1.2,-31.3,5.3
CSC1=NCCN1C(=O)c1cccc(C(F)(F)F)c1,-2.1,-2.4,-5.6,7.2,5.1,0.8
COC(=O)c1ccc(-n2c(C)cc(C(=O)CSc3cccc[n+]3[O-])c2C)cc1,-13.0,0.3,6.4,7.5,-5.9,2.1
O=C(N/N=C\c1c(O)ccc2ccccc12)c1ccc(Cn2cccn2)o1,62.6*,9.8,14.7,7.3,91.7*,7.1
